Data from PubChem BioAssay (Tox21).
Results filed as inconclusive are left out. Active and inactive are the calls of the source. Unless noted, the call rests on the fitted dose curve; in most records, active means well fitted curve in the direction sought with a large enough effect in the repeat runs; inconclusive means weak or mixed curves; inactive means no such curve, though single readings can be large; an effect the other way counts as inactive or inconclusive.

Assays:
[1] = qHTS assay to identify small molecule agonists of the vitamin D receptor (VDR) signaling pathway - cell viability counter screen (AID 743224); further: series mostly up to about 63 µM; nearly all actives have a fitted effect of over 50% in size
How it was run: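 Compounds were pin-transferred onto VDR-bla cells plated 4 h earlier; following 16 h incubation at 37C, cell viability was quantified by CellTiter-Glo luminescence after 30 min at room temperature.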

[2] = qHTS assay to identify small molecule antagonists of the vitamin D receptor (VDR) signaling pathway - cell viability counter screen (AID 743225); further: nearly all actives have a fitted effect of over 50% in size
How it was run: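 Read-out: CellTiter-Glo luminescence measured 30 min after reagent addition at room temperature. Cells were VDR-bla HEK 293T exposed 16 h at 37C, 5% CO2, to compound with 3 nM final calcitriol agonist.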

[3] = qHTS assay to identify small molecule agonists of the NFkB signaling pathway (AID 1159509; active means well fitted curve in the direction sought with a large enough effect in the signal ratio in the repeat runs, not every such curve was filed as active; the % refers to the signal ratio; further: series mostly up to about 61 µM)
How it was run: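 Pathway activation was measured in ME-180 cells stably expressing beta-lactamase under NF-kB response element control. Substrate cleavage was read as the 460/530 nm emission shift after 5 hr compound incubation.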

[4] = qHTS assay to identify small molecule agonists of the NFkB signaling pathway - cell viability counter screen (AID 1159515; calls by dose curve; further: series mostly up to about 61 µM; nearly all actives have a fitted effect of over 55% in size)
How it was run: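 Parallel cytotoxicity counter screen in ME-180 cells carrying an NFkB-response-element beta-lactamase reporter, 2,000 cells/well. Compound exposure lasted 5 hr at 37 C, 5% CO2. Cell viability was quantified by CellTiter-Glo luminescence.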

[5] = qHTS assay to identify small molecule agonists of the endoplasmic reticulum stress response signaling pathway (AID 1159516; active means well fitted activation curve with a large enough effect in the signal ratio in the repeat runs, not every such curve was filed as active; the % refers to the signal ratio)
How it was run: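 Using a HeLa line with an ESRE-driven beta-lactamase gene, agonist activity was measured by FRET substrate fluorescence (460 and 530 nm emission) after cells were treated with compounds for 5 hr at 37 C and 5% CO2.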

[6] = qHTS assay to identify small molecule antagonists of the retinoid-related orphan receptor gamma (ROR-gamma) signaling pathway - cell viability counter screen (AID 1159520); further: nearly all actives have a fitted effect of over 50% in size
How it was run: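 Tet-on ROR gamma CHO cells were given compounds for 2 hr, then doxycycline hyclate at 1 uM final, and incubated 16 hr at 37 C. Viability was measured as ATP content by CellTiter-Glo luminescence.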

[7] = target: Nuclear receptor ROR-gamma (Homo sapiens) (UniProt P51449); experiment: qHTS assay to identify small molecule antagonists of the retinoid-related orphan receptor gamma (ROR-gamma) signaling pathway (AID 1159521;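 further: CHO cells with doxycycline inducible ROR-gamma driving an RORE luciferase reporter; top concentration of the series differs between compounds; nearly all actives have a fitted effect of over 50% in size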)
How it was run: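 CHO Tet-on RORγ, RORE-luc reporter. Cpd 2 h pre-incubation, then dox hyclate 1 uM final, 16 h, 37 C/5% CO2. ONE-Glo luminescence; decrease = antagonist.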

[8] = qHTS assay to identify small molecule agonists of the AP-1 signaling pathway - cell viability counter screen (AID 1159525; calls by dose curve; further: nearly all actives have a fitted effect of over 55% in size)
How it was run: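 Same-well cytotoxicity counter screen of the Tox21 10K library in ME-180 cells. The readout is ATP-dependent luminescence after 5 h compound treatment. Data are normalised to DMSO and tetra n-octyl ammonium bromide controls.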

[9] = qHTS assay to identify small molecule agonists of the AP-1 signaling pathway (AID 1159526; calls by dose curve)
[10] = target: Retinoic acid receptor RXR-alpha (Homo sapiens) (UniProt P19793); experiment: qHTS assay to identify small molecule agonists of the RXR signaling pathway (AID 1159527; calls by dose curve; further: nearly all actives have a fitted effect of over 35% in size)
How it was run: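 Read-out: beta-lactamase FRET ratio (405 nm excitation, 460 and 530 nm emission) after 2 hr substrate loading at room temperature. Cells were RXR-alpha-UAS-bla HEK 293T treated with compounds for 16 hr in 2% charcoal-stripped FBS medium.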

[11] = qHTS assay to identify small molecule agonists of the RXR signaling pathway - cell viability counter screen (AID 1159529)
How it was run: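 HEK 293T RXRa-bla cells, 2% CS-FBS; 5 h settle; cpd 16 h 37 C, 5% CO2; CellTiter-Glo 30 min RT, luminescence. Tetraoctyl ammonium bromide as positive control.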

[12] = qHTS assay to identify small molecule antagonists of the retinoid acid receptor (RAR) signaling pathway - cell viability counter screen (AID 1159551); further: nearly all actives have a fitted effect of over 35% in size
How it was run: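 ATP-based viability, C3RL4 cells, 6 h at 37 C with 1 uM final retinol co-added after compound; luminescence read 30 min post CellTiter-Glo, RT.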

[13] = qHTS assay to identify small molecule antagonists of the retinoic acid receptor (RAR) signaling pathway (AID 1159552; further: nearly all actives have a fitted effect of over 50% in size)
How it was run: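 Cells of the C3RL4 line were seeded, incubated overnight, then dosed with compounds in DMSO followed immediately by retinol (1 uM final). Six hours later luciferase detection reagent went in; signal was measured after 30 min at RT.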

[14] = qHTS assay to identify small molecule agonists of the retinoic acid receptor (RAR) signaling pathway (AID 1159553)
How it was run: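 Quantitative high-throughput format: the Tox21 10K library was tested on C3RL4 RARE-luciferase cells for 6 hr at 37 C and 5% CO2, with luminescence measured after a 30 min room-temperature reagent step.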

[15] = qHTS assay to identify small molecule antagonists of the estrogen related receptor (ERR) signaling pathway from Tox21 library - cell viability counter screen (AID 1224834); further: nearly all actives have a fitted effect of over 30% in size
How it was run: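 Compounds in DMSO were pinned onto ERR cells that had been incubated for 6 h, and the plates were held at 37 C for 17.5 h. CellTiter-Fluor reagent was then added and fluorescence was measured after 30 min.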

[16] = target: Luciferin 4-monooxygenase (Photinus pyralis) (UniProt P08659); experiment: qHTS assay to identify small molecule inhibitors of firefly luciferase (AID 1224835); further: series mostly up to about 120 µM; nearly all actives have a fitted effect of over 25% in size
How it was run: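 Biochemical qHTS: compounds run as interplate titrations against purified firefly enzyme, with D-luciferin and ATP each at its KM concentration. Light output recorded by CCD imaging.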

[17] = qHTS assay to identify small molecule agonists of the constitutive androstane receptor (CAR) signaling pathway - cell viability counter screen (AID 1224836); further: series mostly up to about 92 µM; nearly all actives have a fitted effect of over 45% in size
How it was run: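 HepG2-CYP2B6-hCAR, 2500 cells/well, 4 h pre-incubation; cpd 15 conc + PK11195 0.75 uM final; 23 h, 37 C/5% CO2; CellTiter-Fluor, fluorescence.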

[18] = qHTS assay to identify small molecule antagonists of the constitutive androstane receptor (CAR) signaling pathway - cell viability counter screen (AID 1224837); further: series mostly up to about 92 µM; nearly all actives have a fitted effect of over 45% in size
How it was run: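 Cells are seeded, rested 4 hr at 37 C/5% CO2, dosed with compound (15-point series) and 50 nM CITCO, incubated a further 23 hr, and then CellTiter-Fluor reagent is added before fluorescence is read. The line is HepG2 with stable hCAR and CYP2B6-2.2kb.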

[19] = target: Nuclear receptor subfamily 1 group I member 3 (Homo sapiens) (UniProt Q14994); experiment: qHTS assay to identify small molecule antagonists of the constitutive androstane receptor (CAR) signaling pathway (AID 1224838);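 further: HepG2 cells stably expressing hCAR with CYP2B6 luciferase reporter stimulated by CITCO; nearly all actives have a fitted effect of over 40% in size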
How it was run: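 Luminescence from a CYP2B6-2.2kb promoter reporter in hCAR-expressing HepG2 cells reflects CAR signaling. Cells received compounds at 15 concentrations and 50 nM CITCO (final), then incubated 24 h at 37 C/5% CO2.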

[20] = qHTS assay to identify small molecule agonists of the endoplasmic reticulum stress response signaling pathway - cell viability counter screen (AID 1159517; calls by dose curve)
How it was run: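 In parallel with the ESRE reporter read, cytotoxicity was scored by CellTiter-Glo luminescence (30 min, room temperature) on HeLa ESRE-bla cells dosed for 5 hr.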

Measured: Potency

Sequence of Nuclear receptor subfamily 1 group I member 3 (Homo sapiens) (Q14994 whole entry, looked up): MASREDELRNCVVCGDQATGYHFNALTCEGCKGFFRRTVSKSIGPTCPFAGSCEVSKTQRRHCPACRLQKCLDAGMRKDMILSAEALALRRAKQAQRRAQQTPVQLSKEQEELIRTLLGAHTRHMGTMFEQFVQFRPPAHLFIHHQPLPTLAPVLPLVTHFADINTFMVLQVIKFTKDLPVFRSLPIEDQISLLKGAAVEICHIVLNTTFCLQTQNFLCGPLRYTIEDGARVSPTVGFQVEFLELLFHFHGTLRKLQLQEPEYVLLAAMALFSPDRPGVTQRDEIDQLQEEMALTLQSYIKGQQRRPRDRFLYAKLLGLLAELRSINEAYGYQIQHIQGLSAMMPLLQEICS
Sequence of Retinoic acid receptor RXR-alpha (Homo sapiens) (P19793 whole entry, looked up): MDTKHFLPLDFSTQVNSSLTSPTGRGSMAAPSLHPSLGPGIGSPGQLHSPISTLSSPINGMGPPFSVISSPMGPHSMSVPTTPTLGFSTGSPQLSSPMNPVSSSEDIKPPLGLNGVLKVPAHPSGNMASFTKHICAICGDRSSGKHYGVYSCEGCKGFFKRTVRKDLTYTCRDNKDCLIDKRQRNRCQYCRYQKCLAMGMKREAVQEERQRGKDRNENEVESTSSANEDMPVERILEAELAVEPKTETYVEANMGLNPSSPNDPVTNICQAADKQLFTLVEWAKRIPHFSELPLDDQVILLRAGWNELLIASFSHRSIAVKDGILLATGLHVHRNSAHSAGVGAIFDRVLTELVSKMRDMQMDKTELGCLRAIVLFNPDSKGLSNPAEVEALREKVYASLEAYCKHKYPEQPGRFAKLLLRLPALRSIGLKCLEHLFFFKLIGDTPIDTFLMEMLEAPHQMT
Sequence of Luciferin 4-monooxygenase (Photinus pyralis) (P08659 whole entry, looked up): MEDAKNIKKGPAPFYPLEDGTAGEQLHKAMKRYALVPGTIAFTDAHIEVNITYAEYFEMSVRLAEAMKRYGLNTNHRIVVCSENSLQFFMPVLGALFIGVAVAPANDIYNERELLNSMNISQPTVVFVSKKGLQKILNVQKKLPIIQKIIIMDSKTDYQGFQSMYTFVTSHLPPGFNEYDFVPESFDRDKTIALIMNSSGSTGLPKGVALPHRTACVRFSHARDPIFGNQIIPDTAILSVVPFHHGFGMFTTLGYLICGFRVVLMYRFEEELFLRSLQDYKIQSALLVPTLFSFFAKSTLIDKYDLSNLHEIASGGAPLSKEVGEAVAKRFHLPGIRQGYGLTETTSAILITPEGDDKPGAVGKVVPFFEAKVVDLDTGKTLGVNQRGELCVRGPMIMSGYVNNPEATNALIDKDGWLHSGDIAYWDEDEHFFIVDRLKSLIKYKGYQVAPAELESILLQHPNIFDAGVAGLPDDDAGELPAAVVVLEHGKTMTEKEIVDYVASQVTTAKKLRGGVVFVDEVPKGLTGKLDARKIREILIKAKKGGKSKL

C=CCSSCCC
not listed: [20]
inactive: all other assays above

COP(=O)(O)OP(=O)(O)OC
not listed: [2] | [17] | [18] | [20]
inactive: all other assays above

O=Cc1cc2ccccc2o1
not listed: [20]
inactive: all other assays above

CCCSSCCC
not listed: [8] | [17] | [20]
inactive: all other assays above

O=C1NC(c2ccccc2)(c2ccccc2)C(=O)N1COP(=O)(O)O
not listed: [2] | [4]
inactive: all other assays above

CCNC(=O)NCc1cccc(Cl)c1
not listed: [2] | [4]
inactive: all other assays above

CC(N)CCCC(C)(C)O (stereo unspecified)
not listed: [20]
inactive: all other assays above
